Assay results as given in publication PMC4336329 (PLoS ONE, 2015).
In all, about 310,000 compounds went through this assay and about 14,000 (4.5%) showed an effect of 50% or more. Effects have a minus sign here. The entries come from a sample that favours strong results as a whole.

The compounds below were run against human ether-à-go-go-related gene (hERG) potassium channel (human, UniProt Q12809) (assay: primary screen, population patch clamp on CHO cells stably expressing hERG; higher = less effect of the substance).
human ether-à-go-go-related gene (hERG) potassium channel, sequence (Q12809 whole entry, looked up): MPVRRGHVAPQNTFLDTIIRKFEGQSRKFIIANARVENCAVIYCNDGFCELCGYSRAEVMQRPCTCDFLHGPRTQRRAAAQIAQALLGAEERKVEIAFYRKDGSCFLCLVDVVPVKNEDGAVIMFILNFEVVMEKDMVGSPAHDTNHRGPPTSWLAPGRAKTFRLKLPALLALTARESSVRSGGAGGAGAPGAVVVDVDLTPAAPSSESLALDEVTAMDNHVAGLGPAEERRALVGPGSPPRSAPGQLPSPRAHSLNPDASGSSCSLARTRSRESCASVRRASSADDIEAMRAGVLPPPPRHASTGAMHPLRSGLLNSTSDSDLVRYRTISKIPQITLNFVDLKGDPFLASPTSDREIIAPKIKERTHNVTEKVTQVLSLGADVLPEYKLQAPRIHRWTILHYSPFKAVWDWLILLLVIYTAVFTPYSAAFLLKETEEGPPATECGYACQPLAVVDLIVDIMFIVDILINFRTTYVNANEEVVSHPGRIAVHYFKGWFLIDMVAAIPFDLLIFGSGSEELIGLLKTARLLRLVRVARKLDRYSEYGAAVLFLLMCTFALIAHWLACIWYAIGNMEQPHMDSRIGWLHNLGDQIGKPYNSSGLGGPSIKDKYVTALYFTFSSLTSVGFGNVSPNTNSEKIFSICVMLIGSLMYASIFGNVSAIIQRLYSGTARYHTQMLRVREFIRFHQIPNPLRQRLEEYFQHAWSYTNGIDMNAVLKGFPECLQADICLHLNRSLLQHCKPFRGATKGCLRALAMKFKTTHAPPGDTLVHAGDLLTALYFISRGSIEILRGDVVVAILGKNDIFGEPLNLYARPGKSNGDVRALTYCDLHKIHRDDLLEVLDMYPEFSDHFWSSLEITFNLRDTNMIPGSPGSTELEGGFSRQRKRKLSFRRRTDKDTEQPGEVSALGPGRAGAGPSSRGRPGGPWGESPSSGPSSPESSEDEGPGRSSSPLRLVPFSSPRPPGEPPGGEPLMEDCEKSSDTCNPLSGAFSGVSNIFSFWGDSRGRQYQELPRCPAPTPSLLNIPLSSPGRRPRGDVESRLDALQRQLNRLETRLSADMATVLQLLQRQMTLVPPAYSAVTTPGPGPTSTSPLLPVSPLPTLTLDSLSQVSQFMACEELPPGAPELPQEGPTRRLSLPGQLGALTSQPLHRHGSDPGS
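Also: peak tail current of the secondary pulse compared with the same well before compound.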

SMILES	hERG current change (%, negative = inhibition) at 10uM [%]
Cc1ccc(-c2nnc(N(C)C(=O)C3CCCO3)s2)cn1 (stereo not drawn)	6.74
Cc1ccc(C)c(N2CCN(CCCc3ccccc3)CC2)c1	-59.9
COc1ccc(C(=O)CN2CCN(S(=O)(=O)c3cccc([N+](=O)[O-])c3)CC2)cc1OC	-5.28
CCSc1nnc(NC(=O)c2cccnc2Cl)s1	16.3
COc1ccc(-c2csc3[nH]c(=S)n(-c4ccccc4)c(=O)c23)cc1OC	23.8
C=CCN(CC=C)S(=O)(=O)c1ccc(NC(=S)NC(=O)/C=C/c2cccc3ccccc23)cc1	1.52
CCc1cc(=O)oc2cc(C)cc(OCc3nn[nH]n3)c12	-5.99
CCCCNC(=O)CN(CCc1ccccc1)S(C)(=O)=O	-12.6
Cc1ccc(-c2nn(-c3ccccc3)cc2/C=C2\SC(=S)N(CCCCCC(=O)O)C2=O)o1	15.1
COc1ccc(NC(=O)CSC2=NC(=O)CC(C)=N2)cc1	15.1
Cc1ccc(-c2csc3nc[nH]c(=S)c23)cc1C	27.5
COc1ccc(OC)c(CNc2ccc(F)c(Cl)c2)c1	2.7
O=C(Nc1ccnn1C1CCN(Cc2ccccc2OC(F)F)CC1)c1cccnc1	-12.3
CCn1c(SCC(=O)Nc2nccs2)nnc1-c1ccco1	-10.7
COc1cc(COCC(O)CN2CCc3ccccc3C2)cc(OC)c1OC.Cl (stereo not drawn)	-21.7
CCC1CCCCN1S(=O)(=O)c1ccc(C(=O)N(CCCN(C)C)c2nc3cc4c(cc3s2)OCO4)cc1.Cl (stereo not drawn)	-56
S=C(NC1CCCCC1)N1CCc2ccccc2C1	-5.33
Cc1ccc(C2(c3noc(CN4CCOCC4)n3)CCCC2)cc1	17.3
O=C(NCc1ccccc1)c1cc2ccccc2o1	-4.68
COc1ccc(C(=O)Nn2cnnc2)cc1OC	14.6
Cc1c(C)n(CCCN(C)C)c2ncnc(Nc3ccc(F)cc3)c12	-50.8
Cn1cc(S(=O)(=O)N2CCCC2)cc1C(=O)NCc1ccc(Cl)cc1	2.02
C=CCn1nc2ccccc2c1OC	3.76
COc1cc(NC(=O)CN2CCN(S(=O)(=O)/C=C/c3ccccc3)CC2)cc(OC)c1OC	-14.8
O=c1nc(N2CCOCC2)ccn1-c1nc(-c2ccccc2)oc1-c1ccccc1	-9.71
O=C(Nc1cccc(F)c1)c1cccc2c1C(=O)N(C1CCCCC1)C2	12.2

SMILES	hERG current change (%, negative = inhibition) at 10uM [%]
C=CCCC1(C)C(=O)N(c2ccccc2)c2ccccc21 (stereo not drawn)	-3.56
CCn1c(COc2ccc(=O)n(-c3ccccc3)n2)nnc1SCc1ccccc1C	-65.4
O=c1ccc2cc(S(=O)(=O)Nc3ccc(Br)cc3)ccc2o1	5.32
O=C(C1CCN(C2CCN(Cc3ccsc3)CC2)CC1)N1CCOCC1	-3.8
Cc1ccc(NC(=O)c2cccc(S(=O)(=O)N(C)c3ccccc3)c2)cc1S(=O)(=O)N1CCOCC1	9.04
COc1ccc(CN2CCN(C(C)C(=O)N(C)Cc3cccc(F)c3)CC2)cc1OC.O=C(O)C(=O)O (stereo not drawn)	-61
CNC(=S)N(Cc1cc2cc(C)cc(C)c2[nH]c1=O)C1CCCC1	-3.94
O=C(NNc1ccccn1)c1ccccc1CC[N+](=O)[O-]	13.3
CCO[C@@H]1OC(C(N)=O)=C[C@H](c2cn(C(C)=O)c3ccccc23)[C@H]1CCCO	6.45
C1CCCCCC2(CCCCC1)OCC(CN1CCOCC1)O2 (stereo not drawn)	-20.5
CCC(C)(C)n1nnnc1C(c1ccccc1OC)N1CCSCC1 (stereo not drawn)	-24.1
CCCCNS(=O)(=O)c1ccc2nc(-c3cccnc3)cc(C(=O)NCC(OC)OC)c2c1	-2.03
CCCCN1C[C@H](Cc2ccccc2)[C@@H](CC(=O)NCc2ccc(OC)cc2)C1=O	-61.8
CCN(CC)CCN(C(=O)c1ccc2c(c1)CCCC2)c1nc2ccc(C)cc2s1.Cl	10.1
Cc1cc(C(=O)Nc2ccc3c(c2)OCCO3)c2ccccc2n1	18.4
Cc1ccc2nsnc2c1S(=O)(=O)N1CCN(C(=O)C2CCCO2)CC1 (stereo not drawn)	2.61
CCOc1ccccc1CNS(=O)(=O)c1cc(-c2cc(C)no2)ccc1OC	-18.4
COc1ccc(N2CCN(S(=O)(=O)c3ccc4c(c3)NC(=O)C(C)S4)CC2)cc1 (stereo not drawn)	6.85
COc1ccc(CNCC(O)(c2ccccc2)c2ccc(Cl)cc2)cc1 (stereo not drawn)	-68.8
CCCC1=Nc2cc(C(=O)N3CCC(C(N)=O)CC3)ccc2Sc2ccccc21	4.75
CCOC(=O)c1c(NC(=O)CCS(=O)(=O)c2ccccc2)sc2c1CCN(C)C2.Cl	-52.5
O=C(COc1ccc2c3c(c(=O)oc2c1)CCC3)NCC(O)c1ccccc1 (stereo not drawn)	11.5
O=C(CSc1ccc(-c2cccnc2)nn1)N1CCCCCC1	23.2
COc1ccc(Cl)cc1NC(=O)CN(C)C(=O)c1ccc2n[nH]nc2c1	-13.8
CC(=O)Nc1ccc(NCc2ccc(C)s2)cc1	-3.79
Cc1ccc(CNCc2ccccc2Cl)cc1.Cl	-7.02

SMILES	hERG current change (%, negative = inhibition) at 10uM [%]
Cc1cccc2sc(N(CCN(C)C)C(=O)c3cc(Cl)sc3Cl)nc12.Cl	-22.7
Clc1cccc(CN2CCN(c3nc4nonc4nc3NC3CC3)CC2)c1	-65.4
O=C(Cn1cnc([N+](=O)[O-])c1)Nc1ccccc1C(F)(F)F	-14.3
CN(C)c1nnnn1-c1ccc(OC(F)(F)F)cc1	-9.73
CCc1cc2c(=O)[nH]cnc2s1	-3.48
O=c1nc2ccccc2c2n1CC(CN1CCN(c3ccccc3F)CC1)N2 (stereo not drawn)	-50.3
Cc1ccc(OCCC(=O)OCC(=O)Nc2cc(S(=O)(=O)N(C)C)ccc2C)cc1	-26.6
COc1ccc(C2(CNS(=O)(=O)c3ccccc3)CCOCC2)cc1	-4.62
Cc1ccc(NC(=O)c2ccc3c(c2)OCO3)cc1Cl	-2.98
Cc1ccc(C)c(OCC(O)CNC2CCCC2)c1.Cl (stereo not drawn)	8.8
CC(C)=CCCC(C)CN1CCC(n2nccc2NC(=O)c2cccnc2)CC1 (stereo not drawn)	-52.1
CCC(=O)Nc1cc(-c2cc3ccccc3oc2=O)ccc1OC	-29.6
COc1ccc(CNC(=O)C2CCCN(c3nccc(C)n3)C2)cc1 (stereo not drawn)	-0.849
Cc1cc(C)c2oc(C(=O)N3CCN(Cc4ccccc4)CC3)cc(=O)c2c1	-42.9
O=C(O)c1cc(N/N=C/c2c[nH]c3ccccc23)ccc1Cl	10.3
COc1ccc(OCC(O)CN(C2CCCCC2)C2CCCCC2)cc1.Cl (stereo not drawn)	-59.5
O=C(Nc1ccccc1C(=O)Nc1ccncc1)c1ccc([N+](=O)[O-])cc1	-4.77
CCN(CC)CCNC(=S)Nc1ccc2nc(N3CCN(CC)CC3)cc(C)c2c1	11.2
CCOC(=O)C1CCN(C(=O)CS(=O)Cc2nc(-c3ccc(C)cc3)oc2C)CC1 (stereo not drawn)	-0.626
CC(=O)c1ccc(NC(=S)N2CCN(C(=S)Nc3ccc(C(C)=O)cc3)C(C)C2)cc1 (stereo not drawn)	20.6
COc1ccc(S(=O)(=O)N2CCCCCC2)cc1C(=O)NCc1ccc(C)cc1	-29.1
O=c1[nH][nH]c(-c2ccccc2)c1C=Nc1cccc(Cl)c1	5.35
COc1ccccc1Oc1nc(C)c(C(C)=O)cc1C#N	14.8
O=C(Nc1ccc(Nc2ccncc2)cc1)c1ccc([N+](=O)[O-])cc1	-59.5
Cc1ccc(-n2nnnc2SCC(=O)NC2CCCc3ccccc32)c(C)c1 (stereo not drawn)	-7.69
CC(=O)NC(Cc1cc(C)ccc1C)C(=O)N1CCN(C(=O)c2ccc(Br)cc2)CC1 (stereo not drawn)	-71.8

SMILES	hERG current change (%, negative = inhibition) at 10uM [%]
CCOC(=O)N1CCC(N2C(=O)c3ccccc3C2Nc2cc(C)cc(C)c2)CC1 (stereo not drawn)	-21.8
O=Cc1cc([N+](=O)[O-])ccc1N1CCN(Cc2ccc3c(c2)OCO3)CC1	-67.5
CCOc1ccc(NC(=O)CN(C)C(=O)c2cc(-c3ccncc3)nc3ccccc23)cc1OCC	-58.6
CCc1cccc(NC(=O)CNC(=O)N2CC(=O)Nc3ccccc32)c1	-8.55
O=C(CN1CCCCCC1)Nc1ccc([N+](=O)[O-])cc1Br	6.13
O=C(NCCc1ccc(F)cc1)NC12CC3CC(CC(C3)C1)C2	-13.4
CC(C)NC(=O)c1cc(-c2ccco2)nn1-c1ccc(Cl)cc1	-27.4
COc1ccc(OCC(=O)Nc2ccccc2N2CCN(C)CC2)cc1	-38.6
CCOC(=O)c1ccc(S(=O)(=O)N2CCN(C(=O)c3cc(=O)c4ccccc4o3)CC2)cc1	-38.2
CCN1CCC[C@H]1CNC(=O)c1c(O)c(Cl)cc(Cl)c1OC	-10.4
Cc1ccc(C(=O)C2CCN(CC(=O)NCc3ccc(F)cc3)CC2)cc1	-53.3
CC1(C)CC(=O)C2=C(C1)N(CCN1CCOCC1)C1=C(C(=O)CC(C)(C)C1)C2c1cccc(Cl)c1	-54
CCN1CCN(c2ccc(NC(=O)COc3ccccc3Cl)cc2)CC1	-40.7
CC1(CCC(=O)N2CCCC(N3CCN(c4ccc(F)cc4)CC3)C2)CC1 (stereo not drawn)	-64.7
CSc1cccc(NC(=O)c2ccccn2)c1	7.57
N#Cc1ccc(NC(=O)COC(=O)CCNS(=O)(=O)c2ccccc2)cc1	-34.4
O=C(CCc1ccccc1)N1CCN(c2ccccn2)CC1	-9.9
CCN(CC)c1ccc(/C=N/Nc2nc(C)cc(=O)[nH]2)cc1	-20.5
COc1ccc(C(c2nnnn2CCc2ccccc2)N2CCN(C3CCCC3)CC2)cc1.Cl (stereo not drawn)	-68
O=C(CN1C(=O)NC2(CCCCC2)C1=O)N1CCN(S(=O)(=O)c2cccc(F)c2)CC1	-61.8
CCOP(=O)(OCC)C(NC(=O)Nc1cccc(Cl)c1)c1ccccc1 (stereo not drawn)	5.75
Cc1ccc(NC(=O)CCNS(=O)(=O)c2ccccc2)c(C(=O)c2ccccc2)c1	-20.4
CCC(C)(C)NC(=O)C(c1ccccn1)N(C(=O)c1csnn1)c1ccccc1 (stereo not drawn)	5.39
O=C(NCCCc1ccncc1)C1CCC(=O)N(CCc2cccc(F)c2)C1 (stereo not drawn)	-51.8
